Among the data in PMC7862700, “An all-to-all approach to the identification of sequence-specific readers for epigenetic DNA modifications on cytosine” are binding signal values, retold here.

Common to all, as to assay: DAPPL (digital affinity profiling via proximity ligation, sequencing); 10 mM Tris-HCl pH 7.5, 50 mM NaCl, 1 mM DTT, 4% glycerol, room temperature, 30 min; GST-TFs on glutathione beads, 16-mer random dsDNA library, 0.1% formaldehyde crosslink after washing; high values mean tight binding
The target of one assay is T1, FLI1 (Homo sapiens, UniProt Q01543 1-452).
T1 sequence: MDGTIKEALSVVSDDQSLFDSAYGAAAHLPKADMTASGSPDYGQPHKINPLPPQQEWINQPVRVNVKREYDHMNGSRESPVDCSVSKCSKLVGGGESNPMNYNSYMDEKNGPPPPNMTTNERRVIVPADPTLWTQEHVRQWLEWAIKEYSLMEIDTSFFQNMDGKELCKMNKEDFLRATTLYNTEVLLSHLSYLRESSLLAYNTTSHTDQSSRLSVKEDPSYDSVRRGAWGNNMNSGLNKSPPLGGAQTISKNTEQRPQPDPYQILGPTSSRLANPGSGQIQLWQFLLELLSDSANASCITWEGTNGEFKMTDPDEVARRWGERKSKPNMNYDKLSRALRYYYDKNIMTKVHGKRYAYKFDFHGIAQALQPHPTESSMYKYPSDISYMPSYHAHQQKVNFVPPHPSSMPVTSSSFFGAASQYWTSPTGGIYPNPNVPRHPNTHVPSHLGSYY
Conditions: protein: recombinant; tags: N-terminal GST; dsDNA, one strand shown. The procedure, abridged: (§1)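 Beads coated with glutathione captured GST-fused human transcription factors that had been expressed in yeast, and the factors were then given DNA barcodes and pooled with a tag-only sample. The pools were incubated with 200 nmole of a random double-stranded 16-mer DNA library in Tris/NaCl/DTT/glycerol buffer for 30 min at room temperature, washed, crosslinked with 0.1% formaldehyde and proximity-ligated with BsaI/T4 ligase at 37 °C for 1 h. PCR amplification and Illumina NextSeq500 sequencing came last. Binding signal is each hexamer's read frequency for a factor divided by its frequency for the tag-only sample.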

For a further assay, the target named is T2, GABPA (Homo sapiens, UniProt Q06546 1-454).
T2 sequence: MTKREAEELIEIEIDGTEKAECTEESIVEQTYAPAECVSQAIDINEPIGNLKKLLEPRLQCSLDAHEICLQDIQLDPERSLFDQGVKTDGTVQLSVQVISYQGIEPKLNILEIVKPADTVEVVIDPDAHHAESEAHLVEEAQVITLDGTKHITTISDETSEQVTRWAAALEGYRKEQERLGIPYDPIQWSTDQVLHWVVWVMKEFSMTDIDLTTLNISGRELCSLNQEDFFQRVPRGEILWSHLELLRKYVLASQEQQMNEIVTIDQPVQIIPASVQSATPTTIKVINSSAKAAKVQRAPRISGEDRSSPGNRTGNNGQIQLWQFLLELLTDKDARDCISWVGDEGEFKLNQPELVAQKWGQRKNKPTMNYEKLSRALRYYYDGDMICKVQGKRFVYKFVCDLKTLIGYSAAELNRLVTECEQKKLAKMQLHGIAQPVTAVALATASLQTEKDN
Conditions: protein: recombinant; tags: N-terminal GST; dsDNA, one strand shown. The gist of the method:
as §1

The next assay concerns the target ELF1 (Homo sapiens, UniProt P32519 1-619). Conditions: protein: recombinant; tags: N-terminal GST; dsDNA, one strand shown. The gist of the method: as §1
The target of a further assay is T3, EHF (Homo sapiens, UniProt Q9NZC4 1-300).
T3 sequence: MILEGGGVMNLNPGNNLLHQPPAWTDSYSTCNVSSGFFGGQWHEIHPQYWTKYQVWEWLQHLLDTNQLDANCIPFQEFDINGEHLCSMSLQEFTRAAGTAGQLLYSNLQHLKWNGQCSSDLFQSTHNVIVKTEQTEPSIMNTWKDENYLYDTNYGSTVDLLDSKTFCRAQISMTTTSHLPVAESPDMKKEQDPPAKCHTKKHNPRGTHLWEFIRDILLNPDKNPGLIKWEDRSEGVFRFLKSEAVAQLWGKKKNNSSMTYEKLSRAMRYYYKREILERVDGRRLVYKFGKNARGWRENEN
Conditions: protein: recombinant; tags: N-terminal GST; dsDNA, one strand shown. The gist of the method:
as §1

The target of a further assay is SPI1 (Homo sapiens, UniProt P17947 1-270). Conditions: protein: recombinant; tags: N-terminal GST; dsDNA, one strand shown. The procedure, abridged: as §1
A further assay concerns the target SPIB (Homo sapiens, UniProt Q01892 1-262). Conditions: protein: recombinant; tags: N-terminal GST; dsDNA, one strand shown. The procedure, abridged: as §1
The target of another assay is T4, ELK3 (Homo sapiens, UniProt P41970 1-407).
T4 sequence: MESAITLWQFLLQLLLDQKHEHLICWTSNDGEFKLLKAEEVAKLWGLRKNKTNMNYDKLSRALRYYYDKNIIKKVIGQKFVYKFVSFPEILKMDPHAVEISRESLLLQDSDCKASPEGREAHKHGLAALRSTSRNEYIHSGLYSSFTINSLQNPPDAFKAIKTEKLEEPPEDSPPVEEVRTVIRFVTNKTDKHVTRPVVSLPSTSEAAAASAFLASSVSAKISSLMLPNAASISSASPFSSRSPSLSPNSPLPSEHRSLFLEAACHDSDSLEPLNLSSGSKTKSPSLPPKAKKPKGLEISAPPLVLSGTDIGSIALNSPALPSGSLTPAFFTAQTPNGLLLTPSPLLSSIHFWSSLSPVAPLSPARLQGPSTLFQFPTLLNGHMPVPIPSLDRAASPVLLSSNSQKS
Conditions: protein: recombinant; tags: N-terminal GST; dsDNA, one strand shown. The procedure, abridged: as §1

The next assay has as its target ETV5 (Homo sapiens, UniProt P41161 1-510). Conditions: protein: recombinant; tags: N-terminal GST; dsDNA, one strand shown. The gist of the method:
as §1

The target in a further assay is HSF1 (Homo sapiens, UniProt Q00613 1-529). Conditions: protein: recombinant; tags: N-terminal GST; chain copies: 3; dsDNA, one strand shown. The procedure, abridged: as §1
The next assay has as its target T5, SPIC (Homo sapiens, UniProt Q8N5J4 1-248).
T5 sequence: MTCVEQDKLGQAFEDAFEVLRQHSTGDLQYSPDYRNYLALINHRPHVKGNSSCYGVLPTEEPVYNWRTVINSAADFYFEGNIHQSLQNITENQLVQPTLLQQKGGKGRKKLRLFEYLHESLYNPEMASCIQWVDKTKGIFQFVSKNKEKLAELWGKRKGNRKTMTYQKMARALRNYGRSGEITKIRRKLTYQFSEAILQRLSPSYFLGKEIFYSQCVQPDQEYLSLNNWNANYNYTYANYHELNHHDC
The note with it: protein: recombinant; tags: N-terminal GST; dsDNA, one strand shown. The procedure, abridged: as §1

The next assay concerns the target ELF4 (Homo sapiens, UniProt Q99607 1-663). Conditions: protein: recombinant; tags: N-terminal GST; dsDNA, one strand shown. The gist of the method: as §1
Another assay has as its target T6, ELK4 (Homo sapiens, UniProt P28324-2 1-405).
T6 sequence: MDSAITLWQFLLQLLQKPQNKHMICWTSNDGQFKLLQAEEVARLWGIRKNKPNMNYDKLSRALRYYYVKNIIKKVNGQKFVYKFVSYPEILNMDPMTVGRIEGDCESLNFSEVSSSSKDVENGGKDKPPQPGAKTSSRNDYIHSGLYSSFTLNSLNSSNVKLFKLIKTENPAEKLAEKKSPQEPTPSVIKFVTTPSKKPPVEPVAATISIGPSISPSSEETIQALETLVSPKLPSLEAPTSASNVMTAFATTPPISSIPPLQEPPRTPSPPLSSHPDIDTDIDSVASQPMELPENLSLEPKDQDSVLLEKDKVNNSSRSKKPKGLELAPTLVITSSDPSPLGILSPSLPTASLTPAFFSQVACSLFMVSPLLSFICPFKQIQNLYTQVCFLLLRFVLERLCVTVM
Conditions: protein: recombinant; tags: N-terminal GST; dsDNA, one strand shown. The procedure, abridged: as §1

The next assay has as its target T7, ETV2 (Homo sapiens, UniProt O00321 1-342).
T7 sequence: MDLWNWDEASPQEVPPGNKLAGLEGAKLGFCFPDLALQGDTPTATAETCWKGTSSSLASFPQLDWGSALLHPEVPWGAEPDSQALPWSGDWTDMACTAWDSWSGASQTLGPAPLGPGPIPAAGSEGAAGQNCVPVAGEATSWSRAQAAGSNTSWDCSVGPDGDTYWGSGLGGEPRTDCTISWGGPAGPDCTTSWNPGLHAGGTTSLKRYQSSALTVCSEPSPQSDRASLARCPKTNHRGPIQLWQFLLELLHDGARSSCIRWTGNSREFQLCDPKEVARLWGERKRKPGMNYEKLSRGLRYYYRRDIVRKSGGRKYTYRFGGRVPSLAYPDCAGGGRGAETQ
Conditions: protein: recombinant; tags: N-terminal GST; dsDNA, one strand shown. The procedure, abridged: as §1

A further assay has as its target T8, ELF3 (Homo sapiens, UniProt P78545 1-371).
T8 sequence: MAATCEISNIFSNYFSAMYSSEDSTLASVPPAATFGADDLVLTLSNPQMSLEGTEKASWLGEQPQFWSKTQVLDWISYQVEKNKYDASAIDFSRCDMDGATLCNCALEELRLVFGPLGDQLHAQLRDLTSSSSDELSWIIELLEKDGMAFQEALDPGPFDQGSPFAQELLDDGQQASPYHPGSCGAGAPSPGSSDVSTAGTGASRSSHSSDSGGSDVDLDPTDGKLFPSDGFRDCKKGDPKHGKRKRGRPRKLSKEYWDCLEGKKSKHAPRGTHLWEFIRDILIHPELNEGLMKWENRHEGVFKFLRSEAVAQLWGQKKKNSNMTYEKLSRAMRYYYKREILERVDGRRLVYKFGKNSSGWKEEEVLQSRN
Conditions: protein: recombinant; tags: N-terminal GST; dsDNA, one strand shown. The gist of the method:
as §1

The target in the next assay is CRX (Homo sapiens, UniProt O43186 1-299). The note with it: protein: recombinant; tags: N-terminal GST; dsDNA, one strand shown. The gist of the method: as §1
A further assay addresses ETV1 (Homo sapiens, UniProt P50549 1-477). Conditions: protein: recombinant; tags: N-terminal GST; dsDNA, one strand shown. The procedure, abridged:
as §1

Sequence of ELF1 (P32519 whole entry): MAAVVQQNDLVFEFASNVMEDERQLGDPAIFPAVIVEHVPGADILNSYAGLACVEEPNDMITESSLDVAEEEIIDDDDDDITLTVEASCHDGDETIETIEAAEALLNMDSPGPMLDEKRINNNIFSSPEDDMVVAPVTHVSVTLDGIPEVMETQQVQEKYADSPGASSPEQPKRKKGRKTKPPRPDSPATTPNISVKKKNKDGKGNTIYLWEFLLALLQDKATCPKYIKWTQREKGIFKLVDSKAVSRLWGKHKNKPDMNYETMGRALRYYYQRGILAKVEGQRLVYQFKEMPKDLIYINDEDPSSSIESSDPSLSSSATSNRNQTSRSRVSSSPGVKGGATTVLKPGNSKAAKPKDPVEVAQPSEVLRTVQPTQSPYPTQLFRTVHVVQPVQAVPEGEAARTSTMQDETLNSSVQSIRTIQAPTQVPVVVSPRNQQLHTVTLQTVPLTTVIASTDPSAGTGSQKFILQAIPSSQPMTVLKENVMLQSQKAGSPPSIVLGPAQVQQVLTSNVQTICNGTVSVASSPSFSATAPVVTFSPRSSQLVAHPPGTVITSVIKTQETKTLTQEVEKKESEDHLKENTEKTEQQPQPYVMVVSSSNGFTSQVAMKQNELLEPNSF
Sequence of ETV5 (P41161 whole entry): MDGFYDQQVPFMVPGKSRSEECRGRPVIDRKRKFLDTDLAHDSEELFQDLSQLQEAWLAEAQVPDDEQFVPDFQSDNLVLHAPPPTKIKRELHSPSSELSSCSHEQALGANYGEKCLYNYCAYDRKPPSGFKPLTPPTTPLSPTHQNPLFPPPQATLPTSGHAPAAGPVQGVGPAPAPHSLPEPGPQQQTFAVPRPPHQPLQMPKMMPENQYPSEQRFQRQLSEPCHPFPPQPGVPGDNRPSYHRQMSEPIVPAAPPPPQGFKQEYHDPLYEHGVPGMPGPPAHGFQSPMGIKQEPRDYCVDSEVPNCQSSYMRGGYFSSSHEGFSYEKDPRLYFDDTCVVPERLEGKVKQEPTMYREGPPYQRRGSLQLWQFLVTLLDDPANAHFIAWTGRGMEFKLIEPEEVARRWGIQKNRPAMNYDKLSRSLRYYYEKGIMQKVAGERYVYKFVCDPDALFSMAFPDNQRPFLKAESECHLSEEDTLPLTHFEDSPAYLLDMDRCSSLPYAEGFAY
Sequence of ETV1 (P50549 whole entry): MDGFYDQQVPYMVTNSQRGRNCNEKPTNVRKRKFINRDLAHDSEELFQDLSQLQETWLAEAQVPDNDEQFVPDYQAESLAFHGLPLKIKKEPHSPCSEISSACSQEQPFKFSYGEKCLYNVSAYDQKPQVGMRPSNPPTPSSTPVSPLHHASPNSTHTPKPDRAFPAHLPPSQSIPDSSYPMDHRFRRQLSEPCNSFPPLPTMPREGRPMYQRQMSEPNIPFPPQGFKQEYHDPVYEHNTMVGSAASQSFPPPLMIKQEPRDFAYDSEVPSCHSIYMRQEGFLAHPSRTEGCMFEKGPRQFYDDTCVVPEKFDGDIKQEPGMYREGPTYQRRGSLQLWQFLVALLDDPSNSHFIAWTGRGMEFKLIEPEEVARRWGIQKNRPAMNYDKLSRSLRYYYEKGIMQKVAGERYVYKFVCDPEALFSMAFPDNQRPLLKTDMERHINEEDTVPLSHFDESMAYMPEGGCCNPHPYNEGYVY
Sequence of ELF4 (Q99607 whole entry): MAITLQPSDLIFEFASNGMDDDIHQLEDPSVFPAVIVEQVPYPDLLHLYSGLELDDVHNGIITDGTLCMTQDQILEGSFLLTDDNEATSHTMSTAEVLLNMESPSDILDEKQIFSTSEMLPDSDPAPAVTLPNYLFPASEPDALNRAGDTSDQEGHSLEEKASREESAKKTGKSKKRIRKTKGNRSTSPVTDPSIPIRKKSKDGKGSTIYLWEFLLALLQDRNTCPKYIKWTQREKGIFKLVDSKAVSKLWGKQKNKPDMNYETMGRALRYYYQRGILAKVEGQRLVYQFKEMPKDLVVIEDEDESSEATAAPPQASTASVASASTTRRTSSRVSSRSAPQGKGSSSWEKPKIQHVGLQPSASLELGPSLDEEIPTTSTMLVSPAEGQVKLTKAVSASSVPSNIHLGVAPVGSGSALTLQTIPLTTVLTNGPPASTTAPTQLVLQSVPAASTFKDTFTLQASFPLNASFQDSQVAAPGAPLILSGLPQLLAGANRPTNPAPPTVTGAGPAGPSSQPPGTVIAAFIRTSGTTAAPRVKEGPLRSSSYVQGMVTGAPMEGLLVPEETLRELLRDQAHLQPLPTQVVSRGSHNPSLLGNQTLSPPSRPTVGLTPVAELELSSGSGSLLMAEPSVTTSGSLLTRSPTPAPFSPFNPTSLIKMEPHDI
Sequence of CRX (O43186 whole entry): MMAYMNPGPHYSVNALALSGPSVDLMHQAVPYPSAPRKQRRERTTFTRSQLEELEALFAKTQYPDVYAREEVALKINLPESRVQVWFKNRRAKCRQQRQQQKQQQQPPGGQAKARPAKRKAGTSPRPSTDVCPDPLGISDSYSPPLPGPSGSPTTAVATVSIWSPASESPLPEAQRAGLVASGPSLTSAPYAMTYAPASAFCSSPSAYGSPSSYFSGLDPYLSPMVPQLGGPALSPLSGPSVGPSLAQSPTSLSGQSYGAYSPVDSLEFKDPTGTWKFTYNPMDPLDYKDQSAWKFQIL
Sequence of HSF1 (Q00613 whole entry): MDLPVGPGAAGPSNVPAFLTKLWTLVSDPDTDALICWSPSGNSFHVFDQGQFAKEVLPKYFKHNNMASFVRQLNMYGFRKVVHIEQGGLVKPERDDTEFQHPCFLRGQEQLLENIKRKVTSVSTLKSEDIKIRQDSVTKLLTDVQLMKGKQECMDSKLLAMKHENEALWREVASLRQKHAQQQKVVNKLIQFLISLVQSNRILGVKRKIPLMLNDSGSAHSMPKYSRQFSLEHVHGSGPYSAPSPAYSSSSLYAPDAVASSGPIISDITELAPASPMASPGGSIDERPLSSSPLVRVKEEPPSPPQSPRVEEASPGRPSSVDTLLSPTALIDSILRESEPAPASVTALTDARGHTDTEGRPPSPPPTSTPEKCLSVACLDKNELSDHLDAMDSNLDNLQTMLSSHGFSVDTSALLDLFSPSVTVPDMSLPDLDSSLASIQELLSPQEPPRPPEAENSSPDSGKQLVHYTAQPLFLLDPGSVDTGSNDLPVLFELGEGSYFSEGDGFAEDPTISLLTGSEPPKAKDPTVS
Sequence of SPIB (Q01892 whole entry): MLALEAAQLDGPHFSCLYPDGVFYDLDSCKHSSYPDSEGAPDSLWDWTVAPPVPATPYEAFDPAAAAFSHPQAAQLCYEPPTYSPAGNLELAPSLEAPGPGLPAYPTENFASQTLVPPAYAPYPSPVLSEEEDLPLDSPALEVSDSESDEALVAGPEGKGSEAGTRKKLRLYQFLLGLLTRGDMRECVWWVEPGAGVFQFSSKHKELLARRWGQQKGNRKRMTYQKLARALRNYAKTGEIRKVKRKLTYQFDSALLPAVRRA

Consider TAGTAA, for which the binding signal with FLI1 is 1.13 fold enrichment (6-mer frequency, TF over GST control); with GABPA, 1.03 fold enrichment (6-mer frequency, TF over GST control); with ELF1, 1.08 fold enrichment (6-mer frequency, TF over GST control); with EHF it was 1.03 fold enrichment (6-mer frequency, TF over GST control); with SPI1, 1.02 fold enrichment (6-mer frequency, TF over GST control); with SPIB, 1.07 fold enrichment (6-mer frequency, TF over GST control). The binding signal with ELK3 is 1.13 fold enrichment (6-mer frequency, TF over GST control); in the assay with ETV5, 1.05 fold enrichment (6-mer frequency, TF over GST control); with HSF1, 1.54 fold enrichment (6-mer frequency, TF over GST control); with SPIC it was 1.07 fold enrichment (6-mer frequency, TF over GST control); in the assay with ELF4 it was 1.05 fold enrichment (6-mer frequency, TF over GST control); in the assay with ELK4, 1.04 fold enrichment (6-mer frequency, TF over GST control). Further, the binding signal in the assay with ETV2 is 1.12 fold enrichment (6-mer frequency, TF over GST control); with ELF3, 1.06 fold enrichment (6-mer frequency, TF over GST control); in the assay with CRX, 1.59 fold enrichment (6-mer frequency, TF over GST control); with ETV1, 1.07 fold enrichment (6-mer frequency, TF over GST control).
